A selection: hits, their analogues and other compounds. The true share with any hit is near 1.2%.
Proteasome disasm = blocks ATP-dependent breakdown of the yeast 26S proteasome. inhibition of disassembly, % (no concentration beside the values). AID 751. anti-FLAG beads, GFP-proteasome disassembly, flow cytometry. 24,000 tested, 0.2% active;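 active means inhibition of disassembly above about 33%, limit read from the data; inconclusive means likely self-fluorescent, control bead median signal at least 40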;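 further: higher percent means more bead fluorescence retained so stronger block of disassembly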
VLA-4 agonist = allosterically activates the human VLA-4 integrin. activation, % at 10 µM (by protocol). AID 528. P13612. 24,000 tested, under 10 active. Jurkat cells, LDV-FITC binding, flow cytometry;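 active means fluorescent ligand binding to cells raised by more than 40% of the manganese-induced maximum; inconclusive means compound's own fluorescence above 85% of the ligand control signal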
S aureus QS inh = S. aureus quorum sensing inhibition; S. aureus RN6390 RNAIII-GFP reporter, AIP-induced, flow cytometry 3 h; inhibition, % at 2 µM; 24,000 tested, 0.3% active; AID 527;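 active means share of bacteria positive for the green fluorescent reporter and its mean brightness both inhibited by 50% or more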
VLA-4 antagonist = blocks LDV-FITC ligand binding to Mn2+-activated human VLA-4 integrin; P13612; Jurkat cells, LDV-FITC binding with Mn2+, flow cytometry; 100% = Mn2+-driven binding gain fully reversed; inhibition, % at 10 µM (by protocol); 24,000 tested, 0.2% active; AID 529;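 active means inhibition above 50%; inconclusive means compound itself fluorescent, judged against control cell fluorescence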
Jurkat autofluor = counter-screen for VLA-4 integrin: compound autofluorescence in Jurkat cells. flow cytometry; hits give high values; 1 = vehicle-only cell background. fluorescence ratio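 (tested at 10 µM compound in the well)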. 24,000 tested, 0.61% active;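 active means fluorescence ratio above 2.44, which is 1 plus 3 SD of all ratios; inconclusive means signal too bright to measure linearly, ratio around 10 or more; inactive means fluorescence ratio below 2.44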;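 further: green fluorescence of cells measured with 488 nm excitation and 530 nm emission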
Of the large screens only hits and unclear results are named; the others gave an inactive call.

COc1ccc(S(=O)(=O)N2CCN(CC(=O)Nc3ccc(C)c(F)c3)CC2)cc1	none
Cc1noc(C)c1S(=O)(=O)N1CCC(C(=O)N2CCN(c3ccccc3Cl)CC2)CC1	none
NC1=CC(=O)c2cccc3cccc1c23	VLA-4 agonist inconclusive, VLA-4 antagonist inconclusive, Jurkat autofluor 3.5
CCOc1ccc(-c2cc(NC(=O)Cn3ncc4c3-c3ccccc3OC4)on2)cc1OCC	VLA-4 agonist inconclusive, VLA-4 antagonist inconclusive
Oc1ccc(-c2nc3ncccn3c2Nc2ccc3c(c2)OCCO3)cc1	S aureus QS inh 83
CC(C)Cc1cc(C(=O)Nc2sc3c(c2C#N)CCCC3)no1	S aureus QS inh 55
CCOC(=O)C(C)Sc1nnc(Cc2cc(=O)[nH]c(=O)[nH]2)n1-c1ccc(Cl)cc1 (stereo not drawn)	none
O=C(Cn1nc(-c2ccc3c(c2)OCCO3)ccc1=O)Nc1ccc(N2CCOCC2)cc1	VLA-4 antagonist 96
CC(C)Cn1c(=O)c(C(=O)NCc2ccccn2)c(O)c2ccccc21	none
Cc1nn(-c2ccccc2)c(OC(=O)c2cccs2)c1S(=O)(=O)c1ccccc1	S aureus QS inh 53
Cc1ccc(C2c3sc(=O)[nH]c3SC3C(=O)NC(=O)C32)cc1 (stereo not drawn)	none
CCOC(=O)Cn1c(=O)oc2cc(S(=O)(=O)NCc3ccccn3)ccc21	VLA-4 agonist inconclusive, VLA-4 antagonist inconclusive, Jurkat autofluor 3.6
N=c1c(C(=O)NC2CCCCC2)cc2c(=O)n3ccccc3nc2n1CCN1CCOCC1	none
COC(=O)C1C(=O)C2=C(CC1C)NC(C)=C(C(=O)OC1CCCCC1)C2c1ccc(N(C)C)cc1 (stereo not drawn)	S aureus QS inh 54
COc1ccc2nc(NC(=O)C3CCCN(S(=O)(=O)c4cccc5nonc45)C3)sc2c1 (stereo not drawn)	VLA-4 agonist inconclusive, VLA-4 antagonist inconclusive, Jurkat autofluor 2.6
Cc1nc2ccccc2c2oc(C(=O)NCc3ccccn3)cc12	none
COc1c(Cl)cc(-c2noc(C)c2C(=O)NC(C)C)cc1Cl	none
Cc1noc(/C=C/c2ccco2)c1S(=O)(=O)N1CCC(C(=O)N(C)Cc2ccccc2)CC1	Proteasome disasm 46
CC(=O)c1c(C)nc(-c2ccc(Cl)cc2)nc1N=CN(C)C	VLA-4 agonist inconclusive, VLA-4 antagonist inconclusive, Jurkat autofluor 3.2
Cc1oc(-c2ccc(Cl)cc2)nc1CN1CCCC(C(=O)N2CCN(C(=O)c3ccco3)CC2)C1 (stereo not drawn)	VLA-4 antagonist inconclusive
O=c1c[n+]([O-])c2ccccc2n1OCc1c(F)cccc1F	VLA-4 agonist inconclusive, VLA-4 antagonist inconclusive, Jurkat autofluor 3.1
C/C=C/CSc1nc2c(c(=O)[nH]c(=O)n2C)n1Cc1ccc(C)cc1	none
O=C(CCCn1c(=S)[nH]c2cc3c(cc2c1=O)OCO3)N1CCc2ccccc2C1	S aureus QS inh 66
COc1ccc2nc(NC(=O)C3CCCN(S(=O)(=O)c4cccc5nsnc45)C3)sc2c1 (stereo not drawn)	VLA-4 agonist inconclusive, VLA-4 antagonist inconclusive
Cc1cc(Nc2ccc(Br)c(C)c2)n2nc(C)nc2n1	VLA-4 agonist inconclusive, VLA-4 antagonist inconclusive
CC(NC(=O)CN1C(=O)COc2ccccc21)c1ccccc1 (stereo not drawn)	none
Cc1nc(NCc2ccccn2)c2ccccc2n1	VLA-4 agonist inconclusive, VLA-4 antagonist inconclusive, Jurkat autofluor 2.8
Cc1cccn2c(=O)c3cc(C(=O)N4c5ccccc5CC4C)n(C)c3nc12 (stereo not drawn)	VLA-4 agonist inconclusive, VLA-4 antagonist inconclusive, Jurkat autofluor 2.7
CCOC(=O)Cn1c(=O)oc2cc(S(=O)(=O)NCc3cccs3)ccc21	VLA-4 agonist inconclusive, VLA-4 antagonist inconclusive
CCCN(CCC)CCCNS(=O)(=O)c1ccc2c(c1)oc(=O)n2C	VLA-4 agonist inconclusive, VLA-4 antagonist inconclusive, Jurkat autofluor 3.7
COc1ccc(-c2nc3ncccn3c2Nc2ccc3c(c2)OCCO3)cc1	none
Cc1noc(/C=C/c2ccco2)c1S(=O)(=O)N1CCC(C(=O)N2c3ccccc3CC2C)CC1 (stereo not drawn)	Proteasome disasm 105
CCOC(=O)Cn1c(=O)oc2cc(S(=O)(=O)N3CCCC(C(=O)OCC)C3)ccc21 (stereo not drawn)	VLA-4 agonist inconclusive, VLA-4 antagonist inconclusive, Jurkat autofluor 3.1
CCOC(=O)Cn1c(=O)oc2cc(S(=O)(=O)Nc3c(C)cc(C)cc3C)ccc21	VLA-4 agonist inconclusive, VLA-4 antagonist inconclusive, Jurkat autofluor 6
CCn1c2ccccc2c2cc(N)ccc21	Proteasome disasm inconclusive, VLA-4 agonist inconclusive, VLA-4 antagonist inconclusive, Jurkat autofluor 3.4
N#C[C@@H]1[C@@H]2C(=O)N(c3ccc4c(c3)OCCO4)C(=O)[C@@H]2C2c3ccccc3C=CN21 (stereo partly drawn)	VLA-4 agonist inconclusive, VLA-4 antagonist inconclusive, Jurkat autofluor 5.2
CCC(C)NC(=O)CSC1=Nc2ccccc2C2=NC(CC(=O)NCc3ccccc3)C(=O)N12 (stereo not drawn)	none
COc1ccc(-n2nc3c(c2NC(=O)c2cc4ccccc4oc2=O)CS(=O)(=O)C3)cc1	none
COC(=O)C1=C(C)N=c2s/c(=C/c3cccs3)c(=O)n2C1c1cccs1 (stereo not drawn)	Proteasome disasm 110
CCc1ccc(CNC(=O)CN2C(=O)COc3ccccc32)cc1	VLA-4 antagonist 52
CCOC(=O)C(C(=O)OCC)C(C)C#CCN1CCCCC1 (stereo not drawn)	none
Cc1cccc(NC(=O)c2cc(S(=O)(=O)NCc3ccco3)ccc2F)c1C	none
COC(=O)C1=C(C)C(c2cccs2)NC(=O)N1C (stereo not drawn)	none
O=C1c2ccccc2-c2nc3ncnn3c(-c3ccccc3Cl)c21	VLA-4 agonist inconclusive, VLA-4 antagonist inconclusive, Jurkat autofluor 3.7
COc1ccc(Cl)cc1NC(=O)C1CSC(c2ccncc2)=N1 (stereo not drawn)	VLA-4 agonist inconclusive, VLA-4 antagonist inconclusive
O=C(CN1C(=O)CCSc2ccccc21)Nc1ccc2c(c1)OCCO2	none
Cc1nn(C(C)(C)C)c(OC(=O)C2CCCC2)c1S(=O)(=O)c1ccccc1	S aureus QS inh 89
O=C1CC(N2CCN(c3ccccc3)CC2)C(=O)N1c1ccc2c(c1)OCCO2 (stereo not drawn)	none (no result: Proteasome disasm, VLA-4 agonist, VLA-4 antagonist, Jurkat autofluor)
CCCCn1c(NC(=O)CC)c(C#N)c2nc3ccccc3nc21	VLA-4 agonist inconclusive, VLA-4 antagonist inconclusive, Jurkat autofluor 3.1
CCCCCNC(CC(=O)Nc1ccc(OC)cc1)C(=O)O (stereo not drawn)	none
CC(C)Cn1c(=O)c(C2=NS(=O)(=O)c3ccccc3N2)c(O)c2ccccc21	VLA-4 antagonist 59
CC(=O)c1ccc(N2CCN(C(=O)c3cc4c(=O)n(C)c5ccccc5c4n3C)CC2)cc1	none
Cc1cc(C)n2nc(SCC(=O)N(C)Cc3ccccc3)nc2n1	none
O=C(CN1C(=O)CC(c2ccco2)Sc2ccccc21)Nc1ccc2c(c1)OCCO2 (stereo not drawn)	S aureus QS inh 83
O=C(CN1C(=O)CSC1=O)Nc1ccc(N2CCOCC2)cc1	none

Screens: PubChem, NMMLSC
